# “And” between values parts separate entries of the source, which are not always exact repeats. Equal values may be shown once. Results filed as inconclusive are left out. The source made the active and inactive calls. How the source made its calls: active means hit-call score of the fitted dose curve at least 0.9, where 1 is the maximum; inconclusive means response in the unintended direction; inactive means score below 0.9.
# Legend:
# [1] = ATG_M_06_XSP2: Attagene TRANS-FACTORIAL Multi-Species (XSP2) HepG2 Assay for M06 Transcription Factor (Internal Marker) (AID 2283811);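 further: hits are increases in signal above the DMSO baseline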
# Summary of the method: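 Readout: fluorescent reporter-mRNA peaks by capillary electrophoresis after RT-PCR and HpaI digest, scored upward relative to DMSO. Transfected HepG2, 24 h chemical exposure, with 3 nM 6-alpha-fluorotestosterone and 1.5 nM norgestrel added.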
# [2] = system: turtle Estrogen Receptor (ERa), gene 101933533; assay: ATG_trERa_XSP2: Attagene TRANS-FACTORIAL Multi-Species (XSP2) HepG2 Assay for turtle Estrogen Receptor (ERa) (AID 2283812);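 further: actives raise reporter signal above DMSO so AC50 reflects agonist activity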
# Summary of the method: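 Readout is reporter mRNA quantified by RT-PCR with capillary electrophoresis after 24 h compound exposure, increase relative to DMSO. Uses transiently transfected human HepG2 liver cells carrying a chimeric turtle ERa-Gal4 receptor driving GAL4-UAS reporters.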
# [3] = biological target: Estrogen receptor beta (Homo sapiens) (UniProt Q92731); assay: ATG_hERb_XSP2: Attagene TRANS-FACTORIAL Multi-Species (XSP2) HepG2 Assay for human Estrogen Receptor (ERb) (AID 2283813);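 further: actives raise reporter mRNA above DMSO so AC50 reflects agonist induction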
# Summary of the method: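 Transient TRANS reporter system in HepG2: after 24 h of chemical, RNA is reverse-transcribed, reporter cDNA amplified, FAM-labelled and sized by capillary electrophoresis. Induction of the human ERb-Gal4 reporter is measured relative to DMSO.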
# [4] = biological target: Estrogen receptor beta (Homo sapiens) (UniProt Q92731); assay: ATG_hERb_XSP1: Attagene TRANS-FACTORIAL Multi-Species (XSP1) HepG2 Assay for human Estrogen Receptor (ESR2) (AID 2283788)
# Summary of the method: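 Transient MRTU transfection of HepG2; ERβ–GAL4 TRANS format; 24 h dosing; 3 nM 6α-fluorotestosterone co-added; RNA → RT-PCR → 6-FAM primer extension → CE; activity vs DMSO.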
# [5] = ATG_M_06_XSP1: Attagene TRANS-FACTORIAL Multi-Species (XSP1) HepG2 Assay for M06 Transcription Factor (Internal Marker) (AID 2283790)
# Summary of the method: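 This background-control readout tracks M06 reporter mRNA, measured by RT-PCR and capillary electrophoresis. HepG2 cells transiently carrying the GAL4-UAS reporter panel were dosed for 24 h with 3 nM 6-alpha-fluorotestosterone added for partial AR stimulation; increases were scored relative to DMSO.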
# [6] = ATG_M_61_XSP1: Attagene TRANS-FACTORIAL Multi-Species (XSP1) HepG2 Assay for M61 Transcription Factor (Internal Marker) (AID 2283797)
# Summary of the method: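 Background-control readout: reporter transcripts measured by RT-PCR and capillary electrophoresis 24 h after dosing transiently transfected HepG2 multi-reporter cells, with 3 nM 6-alpha-fluorotestosterone present. Fitted in the positive direction relative to DMSO.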
# [7] = ATG_M_32_XSP1: Attagene TRANS-FACTORIAL Multi-Species (XSP1) HepG2 Assay for M32 Transcription Factor (Internal Marker) (AID 2283799)
# Summary of the method: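 Reporter transcripts from the M32 internal-control unit measured by RT-PCR, FAM labelling, HpaI digestion and capillary electrophoresis after 24 h compound exposure of transfected HepG2, 3 nM 6-alpha-fluorotestosterone included; DMSO baseline, positive-direction fit.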
# [8] = biological target: Peroxisome proliferator-activated receptor gamma (Homo sapiens) (UniProt P37231); assay: ATG_hPPARg_XSP1: Attagene TRANS-FACTORIAL Multi-Species (XSP1) HepG2 Assay for human Peroxisome Proliferator-activated Receptor gamma (PPARg) (AID 2283800)
# Summary of the method: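 Reporter mRNA induction, measured by RT-PCR with capillary electrophoresis 24 h after dosing, scored as gain over DMSO. Transfected HepG2 cells express exogenous NR-Gal4 chimeras driving GAL4-UAS reporters; medium includes 3 nM 6-alpha-fluorotestosterone.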
# [9] = biological target: mouse Peroxisome Proliferator-activated Receptor gamma (PPARg), Pparg (gene 19016) (UniProt P37238); assay: ATG_mPPARg_XSP1: Attagene TRANS-FACTORIAL Multi-Species (XSP1) HepG2 Assay for mouse Peroxisome Proliferator-activated Receptor gamma (PPARg) (AID 2283802)
# Summary of the method: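 Readout is reporter mRNA induction, measured by RT-PCR with 6-FAM labelling, HpaI digestion and capillary electrophoresis, 24 h post-dose relative to DMSO. Transient multi-reporter transfection of human HepG2 with mouse PPARg–GAL4 fusion; 3 nM 6-alpha-fluorotestosterone included.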
# [10] = biological target: Nuclear receptor subfamily 1 group I member 2 (Mus musculus) (UniProt O54915); assay: ATG_mPXR_XSP1: Attagene TRANS-FACTORIAL Multi-Species (XSP1) HepG2 Assay for mouse Pregnane X Receptor (PXR) (AID 2283803)
# Summary of the method: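 Transiently transfected HepG2 cells expressing a receptor-Gal4 chimera drive a GAL4-UAS reporter; 3 nM 6-alpha-fluorotestosterone included. Reporter mRNA read 24 h post-dose by RT-PCR and capillary electrophoresis; gain of signal relative to DMSO.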
# [11] = biological target: zebrafish Thyroid Hormone Receptor alpha (TRa), thraa (gene 30670) (UniProt Q98867); assay: ATG_zfTRa_XSP1: Attagene TRANS-FACTORIAL Multi-Species (XSP1) HepG2 Assay for zebrafish Thyroid Hormone Receptor alpha (TRa) (AID 2283807)
# Summary of the method: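 Reporter transcripts driven by a chimeric zebrafish TRa–Gal4 protein were measured by RT-PCR with fluorescent labelling and capillary electrophoresis. These came from transiently transfected HepG2 cells after 24 h chemical exposure, with 3 nM 6-alpha-fluorotestosterone added; baseline was DMSO.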
# [12] = biological target: human Thyroid hormone Receptor beta (TRb), THRB (gene 7068) (UniProt P10828); assay: ATG_hTRb_XSP1: Attagene TRANS-FACTORIAL Multi-Species (XSP1) HepG2 Assay for human Thyroid hormone Receptor beta (TRb) (AID 2283808)
# Summary of the method: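 Readout is reporter mRNA induction measured by RT-PCR, fluorescent labelling and capillary electrophoresis, fitted upward relative to DMSO. Transiently transfected human HepG2 cells expressing NR-Gal4 chimeras were dosed for 24 h, medium containing 3 nM 6-alpha-fluorotestosterone.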
# [13] = biological target: zebrafish Thyroid Hormone Receptor beta (TRb), thrb (gene 30607) (UniProt Q9PVE4); assay: ATG_zfTRb_XSP1: Attagene TRANS-FACTORIAL Multi-Species (XSP1) HepG2 Assay for zebrafish Thyroid Hormone Receptor beta (TRb) (AID 2283809)
# Summary of the method: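 HepG2 cells transiently transfected with multiplexed GAL4-UAS reporter units expressing chimeric zebrafish TRb–Gal4. Dosed 24 h with 3 nM 6-alpha-fluorotestosterone present; reporter mRNA measured by RT-PCR, HpaI digestion and capillary electrophoresis; gain of signal versus DMSO.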
# [14] = ATG_XTT_Cytotoxicity_XSP1: Cytotoxicity Assessment in the Attagene TRANS-FACTORIAL Multi-Species (XSP1) HepG2 Assay (AID 2283810)
# Summary of the method: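 XTT viability readout taken at 24 hours post-dosing in HepG2 liver cells co-treated with 3 nM 6-alpha-fluorotestosterone. Signal loss relative to DMSO controls reflects cytotoxicity.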
# [15] = system: turtle Thyroid Hormone Receptor, alpha (TRa), gene 101949057; assay: ATG_trTRa_XSP1: Attagene TRANS-FACTORIAL Multi-Species (XSP1) HepG2 Assay for turtle Thyroid Hormone Receptor, alpha (TRa) (AID 2283806)
# Summary of the method: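 After 24 h chemical exposure, reporter transcripts were measured by RT-PCR with fluorescent primer extension, HpaI digestion and capillary electrophoresis. Cells were transiently transfected HepG2 expressing exogenous NR-Gal4 chimeras; medium contained 3 nM 6-alpha-fluorotestosterone; fitted upward relative to DMSO.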
# [16] = biological target: GAL4 Transcription Factor (Internal Marker), GAL4 (gene 855828) (UniProt P04386); assay: ATG_GAL4_XSP2: Attagene TRANS-FACTORIAL Multi-Species (XSP2) HepG2 Assay for GAL4 Transcription Factor (Internal Marker) (AID 2283814);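 further: GAL4 reporter mRNA background control in MRTU transfected cells not a receptor target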
# Summary of the method: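 Background-control readout: gain-of-signal fitted against DMSO. After 24 h exposure of transfected HepG2 (MRTU, GAL4-UAS reporters; 3 nM 6-alpha-fluorotestosterone, 1.5 nM norgestrel present), transcripts quantified by RT-PCR and capillary electrophoresis fluorescence.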
# [17] = system: zebrafish Peroxisome Proliferator-activated Receptor gamma (PPARg), gene 557037; assay: ATG_zfPPARg_XSP1: Attagene TRANS-FACTORIAL Multi-Species (XSP1) HepG2 Assay for zebrafish Peroxisome Proliferator-activated Receptor gamma (PPARg) (AID 2283801)
# Summary of the method: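 Trans-activation readout of chimeric zebrafish PPARg–GAL4 in transiently transfected human HepG2 cells, 24 h chemical exposure (medium includes 3 nM 6-alpha-fluorotestosterone). Reporter transcripts measured by RT-PCR and capillary electrophoresis, fitted as gain over DMSO.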
# [18] = system: turtle Androgen Receptor (AR), gene 101947425; assay: ATG_trAR_XSP2: Attagene TRANS-FACTORIAL Multi-Species (XSP2) HepG2 Assay for turtle Androgen Receptor (AR) (AID 2283815)
# Summary of the method: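 Reporter transcripts were quantified via RT-PCR and capillary electrophoresis and fitted upward against DMSO. Transiently transfected human HepG2 cells carrying NR-Gal4 chimeras were exposed 24 h, with 3 nM 6-alpha-fluorotestosterone plus 1.5 nM norgestrel added.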
# [19] = ATG_M_19_XSP1: Attagene TRANS-FACTORIAL Multi-Species (XSP1) HepG2 Assay for M19 Transcription Factor (Internal Marker) (AID 2283798)
# Summary of the method: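 Readout is reporter mRNA induction quantified via RT-PCR, 6-FAM labeling, HpaI digestion and capillary electrophoresis, fitted in the positive direction versus DMSO baseline. Transfected HepG2 cells exposed 24 h, medium including 3 nM 6-alpha-fluorotestosterone.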
# [20] = biological target: GAL4 Transcription Factor (Internal Marker), GAL4 (gene 855828) (UniProt P04386); assay: ATG_GAL4_XSP1: Attagene TRANS-FACTORIAL Multi-Species (XSP1) HepG2 Assay for GAL4 Transcription Factor (Internal Marker) (AID 2283789)
# Summary of the method: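 This background-control endpoint measures GAL4-driven reporter mRNA via RT-PCR and capillary electrophoresis of labelled fragments. Transiently transfected HepG2 cells were treated 24 h, with 3 nM 6-alpha-fluorotestosterone included, and gain-of-signal was fitted against DMSO.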
# Sequence of human Thyroid hormone Receptor beta (TRb), THRB (gene 7068) (P10828 whole entry, looked up, the tested form may be a part): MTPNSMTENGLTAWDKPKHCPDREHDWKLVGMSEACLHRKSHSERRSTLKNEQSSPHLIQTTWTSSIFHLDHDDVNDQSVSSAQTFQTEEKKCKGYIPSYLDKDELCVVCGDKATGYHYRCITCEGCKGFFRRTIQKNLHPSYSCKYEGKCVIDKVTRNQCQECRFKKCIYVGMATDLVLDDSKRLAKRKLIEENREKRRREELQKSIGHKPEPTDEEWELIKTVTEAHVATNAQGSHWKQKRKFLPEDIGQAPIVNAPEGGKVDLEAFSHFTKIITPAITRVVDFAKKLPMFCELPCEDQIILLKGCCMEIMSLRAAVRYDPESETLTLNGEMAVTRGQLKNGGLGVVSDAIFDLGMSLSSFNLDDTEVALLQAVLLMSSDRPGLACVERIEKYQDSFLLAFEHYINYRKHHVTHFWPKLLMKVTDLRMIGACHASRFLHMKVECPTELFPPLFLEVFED
# Sequence of Nuclear receptor subfamily 1 group I member 2 (Mus musculus) (O54915 whole entry, looked up, the tested form may be a part): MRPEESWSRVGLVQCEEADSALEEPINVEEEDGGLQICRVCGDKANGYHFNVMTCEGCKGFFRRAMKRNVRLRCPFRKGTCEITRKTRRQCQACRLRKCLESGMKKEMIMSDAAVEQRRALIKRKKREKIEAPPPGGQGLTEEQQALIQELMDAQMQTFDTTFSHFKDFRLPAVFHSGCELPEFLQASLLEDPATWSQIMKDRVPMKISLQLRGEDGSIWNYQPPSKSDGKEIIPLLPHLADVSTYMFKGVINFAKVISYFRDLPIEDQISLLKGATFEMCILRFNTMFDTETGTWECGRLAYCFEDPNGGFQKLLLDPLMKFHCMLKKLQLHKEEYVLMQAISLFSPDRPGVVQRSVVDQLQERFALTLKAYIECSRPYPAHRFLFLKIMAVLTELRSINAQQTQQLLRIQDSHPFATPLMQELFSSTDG
# Sequence of zebrafish Thyroid Hormone Receptor beta (TRb), thrb (gene 30607) (Q9PVE4 whole entry, looked up, the tested form may be a part): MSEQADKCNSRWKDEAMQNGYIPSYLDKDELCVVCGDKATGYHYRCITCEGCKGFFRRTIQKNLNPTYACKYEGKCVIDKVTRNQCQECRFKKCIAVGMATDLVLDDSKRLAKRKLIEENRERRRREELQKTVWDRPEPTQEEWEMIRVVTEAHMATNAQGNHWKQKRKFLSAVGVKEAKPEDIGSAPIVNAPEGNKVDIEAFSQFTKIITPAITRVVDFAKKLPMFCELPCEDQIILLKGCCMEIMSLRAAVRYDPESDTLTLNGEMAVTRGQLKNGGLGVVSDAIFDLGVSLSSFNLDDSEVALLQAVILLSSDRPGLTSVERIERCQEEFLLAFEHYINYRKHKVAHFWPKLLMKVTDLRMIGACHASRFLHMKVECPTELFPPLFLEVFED
# Sequence of zebrafish Thyroid Hormone Receptor alpha (TRa), thraa (gene 30670) (Q98867 whole entry, looked up, the tested form may be a part): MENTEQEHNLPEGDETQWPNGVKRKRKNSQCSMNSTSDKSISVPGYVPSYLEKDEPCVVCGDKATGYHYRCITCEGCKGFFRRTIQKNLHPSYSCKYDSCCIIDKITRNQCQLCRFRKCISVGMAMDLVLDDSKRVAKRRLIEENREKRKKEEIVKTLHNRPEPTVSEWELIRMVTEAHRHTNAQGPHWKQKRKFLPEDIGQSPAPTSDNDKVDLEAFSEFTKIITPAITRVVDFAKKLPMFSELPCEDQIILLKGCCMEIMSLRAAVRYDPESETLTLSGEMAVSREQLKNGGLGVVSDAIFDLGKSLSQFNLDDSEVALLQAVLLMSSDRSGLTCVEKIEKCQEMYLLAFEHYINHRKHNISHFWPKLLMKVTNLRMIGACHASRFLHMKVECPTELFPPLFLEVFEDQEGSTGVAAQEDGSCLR
# Sequence of GAL4 Transcription Factor (Internal Marker), GAL4 (gene 855828) (P04386 whole entry, looked up, the tested form may be a part): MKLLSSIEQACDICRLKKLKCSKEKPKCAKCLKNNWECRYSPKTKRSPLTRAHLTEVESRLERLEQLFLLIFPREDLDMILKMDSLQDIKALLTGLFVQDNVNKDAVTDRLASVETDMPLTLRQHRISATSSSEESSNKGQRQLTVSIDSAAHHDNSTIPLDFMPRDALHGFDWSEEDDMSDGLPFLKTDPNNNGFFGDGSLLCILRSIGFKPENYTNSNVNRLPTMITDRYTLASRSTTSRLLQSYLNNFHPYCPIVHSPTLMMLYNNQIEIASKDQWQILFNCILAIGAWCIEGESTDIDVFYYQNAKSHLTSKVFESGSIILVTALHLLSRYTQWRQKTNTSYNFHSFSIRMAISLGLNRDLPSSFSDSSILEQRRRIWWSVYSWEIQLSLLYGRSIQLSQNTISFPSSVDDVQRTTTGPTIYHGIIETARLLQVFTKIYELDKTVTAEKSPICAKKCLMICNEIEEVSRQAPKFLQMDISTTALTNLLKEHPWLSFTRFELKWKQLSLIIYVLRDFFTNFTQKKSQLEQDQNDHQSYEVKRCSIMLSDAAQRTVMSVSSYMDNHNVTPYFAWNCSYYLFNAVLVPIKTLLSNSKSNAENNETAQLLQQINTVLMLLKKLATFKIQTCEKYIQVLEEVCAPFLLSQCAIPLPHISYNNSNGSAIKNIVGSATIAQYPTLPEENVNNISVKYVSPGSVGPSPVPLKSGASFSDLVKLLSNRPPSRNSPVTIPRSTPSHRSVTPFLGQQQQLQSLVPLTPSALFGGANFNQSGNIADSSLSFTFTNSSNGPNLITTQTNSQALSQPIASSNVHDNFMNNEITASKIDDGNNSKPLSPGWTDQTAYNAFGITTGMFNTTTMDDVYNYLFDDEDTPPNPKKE
# Sequence of Estrogen receptor beta (Homo sapiens) (Q92731 whole entry, looked up, the tested form may be a part): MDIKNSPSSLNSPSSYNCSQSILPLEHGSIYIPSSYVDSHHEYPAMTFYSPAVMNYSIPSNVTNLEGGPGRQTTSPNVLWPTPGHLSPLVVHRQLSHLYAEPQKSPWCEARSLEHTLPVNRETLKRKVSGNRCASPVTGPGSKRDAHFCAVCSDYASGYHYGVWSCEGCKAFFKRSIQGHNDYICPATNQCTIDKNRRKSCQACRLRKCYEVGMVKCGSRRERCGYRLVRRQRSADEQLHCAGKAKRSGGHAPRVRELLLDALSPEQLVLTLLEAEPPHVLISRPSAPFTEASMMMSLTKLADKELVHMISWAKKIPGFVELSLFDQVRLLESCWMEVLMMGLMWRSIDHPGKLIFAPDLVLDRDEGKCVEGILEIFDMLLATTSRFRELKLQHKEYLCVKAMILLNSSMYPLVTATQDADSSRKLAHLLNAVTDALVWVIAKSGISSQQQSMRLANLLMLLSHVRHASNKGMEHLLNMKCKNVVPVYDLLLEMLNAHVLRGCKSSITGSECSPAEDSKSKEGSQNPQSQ
# Sequence of Peroxisome proliferator-activated receptor gamma (Homo sapiens) (P37231 whole entry, looked up, the tested form may be a part): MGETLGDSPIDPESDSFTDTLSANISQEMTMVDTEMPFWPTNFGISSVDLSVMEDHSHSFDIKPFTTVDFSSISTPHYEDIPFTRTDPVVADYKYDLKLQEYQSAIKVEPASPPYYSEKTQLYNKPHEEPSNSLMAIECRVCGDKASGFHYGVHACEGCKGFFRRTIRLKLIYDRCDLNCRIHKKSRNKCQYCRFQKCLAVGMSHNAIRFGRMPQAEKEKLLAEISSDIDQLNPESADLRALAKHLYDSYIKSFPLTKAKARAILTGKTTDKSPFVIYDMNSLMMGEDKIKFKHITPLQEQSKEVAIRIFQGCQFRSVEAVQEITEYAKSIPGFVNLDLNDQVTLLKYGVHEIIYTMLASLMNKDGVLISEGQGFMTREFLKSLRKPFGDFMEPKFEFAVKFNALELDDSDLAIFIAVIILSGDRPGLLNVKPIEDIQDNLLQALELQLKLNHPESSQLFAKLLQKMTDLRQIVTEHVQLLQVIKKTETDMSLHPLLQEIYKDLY
# Sequence of mouse Peroxisome Proliferator-activated Receptor gamma (PPARg), Pparg (gene 19016) (P37238 whole entry, looked up, the tested form may be a part): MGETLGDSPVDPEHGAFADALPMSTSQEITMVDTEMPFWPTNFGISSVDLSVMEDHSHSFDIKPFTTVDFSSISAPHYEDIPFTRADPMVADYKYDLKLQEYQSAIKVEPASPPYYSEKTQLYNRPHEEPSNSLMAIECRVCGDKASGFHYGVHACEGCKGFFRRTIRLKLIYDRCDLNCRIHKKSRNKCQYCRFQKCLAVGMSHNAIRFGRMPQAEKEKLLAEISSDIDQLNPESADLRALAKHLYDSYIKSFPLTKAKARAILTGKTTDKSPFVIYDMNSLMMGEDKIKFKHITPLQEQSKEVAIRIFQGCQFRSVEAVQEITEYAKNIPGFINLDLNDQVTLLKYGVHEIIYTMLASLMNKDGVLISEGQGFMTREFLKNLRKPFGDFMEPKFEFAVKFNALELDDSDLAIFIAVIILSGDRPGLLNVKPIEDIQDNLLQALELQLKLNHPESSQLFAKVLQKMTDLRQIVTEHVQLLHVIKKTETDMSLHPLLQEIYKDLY
smiles,measurement,setting,value
CCC(CC)Nc1c([N+](=O)[O-])cc(C)c(C)c1[N+](=O)[O-],outcome,[1],inactive
same,AC50,[2],2.52 µM (active) and 1.7 µM (active)
same,outcome,[3],inactive
C#CCC1=C(C)C(OC(=O)C2C(C=C(C)C)C2(C)C)CC1=O (stereo not given),outcome,[4],inactive
same,outcome,[5],inactive
same,outcome,[6],inactive
same,outcome,[7],inactive
same,AC50,[8],27.2 µM (active)
same,AC50,[9],26.7 µM (active)
same,AC50,[10],0.32 µM (active)
same,outcome,[11],inactive
same,outcome,[12],inactive
same,outcome,[13],inactive
same,outcome,[14],inactive
same,outcome,[1],inactive
same,outcome,[3],inactive
CCC(=O)Nc1ccc(Cl)c(Cl)c1,outcome,[1],inactive
same,outcome,[2],inactive
C#CC(C)(C)NC(=O)c1cc(Cl)cc(Cl)c1,outcome,[5],inactive
same,outcome,[6],inactive
same,AC50,[10],13.3 µM (active)
same,outcome,[15],inactive
same,outcome,[11],inactive
same,outcome,[12],inactive
same,outcome,[13],inactive
same,outcome,[1],inactive
same,outcome,[2],inactive
same,outcome,[16],inactive
CCc1cccc(C)c1N(C(=O)CCl)C(C)COC (stereo not given),AC50,[4],4.14 µM (active)
same,outcome,[5],inactive
same,outcome,[6],inactive
same,outcome,[7],inactive
same,AC50,[8],5.37 µM (active)
same,outcome,[17],inactive
same,AC50,[9],25.5 µM (active)
same,AC50,[10],3.28 µM (active)
same,outcome,[15],inactive
same,outcome,[11],inactive
same,outcome,[13],inactive
same,outcome,[14],inactive
same,outcome,[1],inactive
same,outcome,[2],inactive
same,outcome,[3],inactive
same,outcome,[16],inactive
same,outcome,[18],inactive
CCOP(=S)(OCC)Oc1ccc2c(C)c(Cl)c(=O)oc2c1,outcome,[4],inactive
same,outcome,[5],inactive
same,outcome,[6],inactive
same,outcome,[19],inactive
same,outcome,[7],inactive
same,AC50,[8],11.4 µM (active)
same,AC50,[9],26.7 µM (active)
same,AC50,[10],0.214 µM (active)
same,outcome,[15],inactive
same,outcome,[11],inactive
same,outcome,[13],inactive
same,outcome,[1],inactive
same,outcome,[2],inactive
same,outcome,[3],inactive
same,outcome,[16],inactive
CCCOCC(=Nc1ccc(Cl)cc1C(F)(F)F)n1ccnc1,outcome,[20],inactive
same,outcome,[19],inactive
same,outcome,[7],inactive
same,AC50,[8],0.985 µM (active)
same,outcome,[17],inactive
same,AC50,[9],0.674 µM (active)
same,AC50,[10],0.201 µM (active)
same,outcome,[15],inactive
same,outcome,[11],inactive
same,outcome,[12],inactive
same,outcome,[13],inactive
same,AC50,[14],100 µM (active)
same,outcome,[1],inactive
same,outcome,[3],inactive
CCOP(=O)(NC(C)C)Oc1ccc(SC)c(C)c1 (stereo not given),outcome,[1],inactive
same,AC50,[2],100 µM (active) and 52.6 µM (active)
same,outcome,[3],inactive
same,outcome,[16],inactive
COc1ccc(C(=CC(=O)N2CCOCC2)c2ccc(Cl)cc2)cc1OC,outcome,[1],inactive
same,outcome,[2],inactive
same,outcome,[3],inactive
same,outcome,[16],inactive
Nc1c(Cl)cc([N+](=O)[O-])cc1Cl,outcome,[2],inactive
same,outcome,[3],inactive
same,outcome,[16],inactive

# Source: PubChem BioAssay (EPA / NIEHS)
